Assay outcomes as filed in PubChem.
A selection: hits, their analogues and other compounds. The true share with any hit is near 3.5%.
Autofluor counter – counter-screen for toxin protease inhibitors: compound fluorescence; compound autofluorescence counterscreen, microsphere flow cytometry; active compounds read high; fluorescence intensity (no concentration beside the values); 360,000 compounds, 3.1% hits; in the data active = fluorescence intensity above about 16000; inconclusive = no clear call, values can overlap the other calls
BoNT A protease – BoNT/A light chain protease inhibitors, primary screen, biochemical, flow cytometry, MLPCN library | multiplex microsphere protease substrate cleavage | inhibition, % at 10 µM | Botulinum neurotoxin type A light chain protease (Clostridium botulinum A str. ATCC 3502) | 360,000 compounds, 0.17% hits; note: plate controls were buffer without enzyme for full effect and enzyme alone for no effect
3CLpro inhibitor – SARS-CoV 3CLpro protease inhibitors, primary screen, biochemical, quenched FRET | Replicase polyprotein 1ab (Severe acute respiratory syndrome coronavirus), P0C6X7 | recombinant SARS-CoV 3CLpro, quenched FRET peptide cleavage | inhibition, % at 6 µM | 290,000 compounds, 0.14% hits | AID 1706, 2009; in the data active = inhibition above about 12%
Anthrax LF prot – Bacillus anthracis LF protease inhibitors, primary screen, biochemical, multiplex microsphere, MLPCN library. 360,000 compounds, 0.12% hits. AID 588501, 2011. multiplex microsphere protease cleavage assay. inhibition, % at 10 µM. Lethal factor (Bacillus anthracis), P15917; note: plate controls were buffer without enzyme for full effect and enzyme alone for no effect
Target sequence (P15917 whole entry, looked up): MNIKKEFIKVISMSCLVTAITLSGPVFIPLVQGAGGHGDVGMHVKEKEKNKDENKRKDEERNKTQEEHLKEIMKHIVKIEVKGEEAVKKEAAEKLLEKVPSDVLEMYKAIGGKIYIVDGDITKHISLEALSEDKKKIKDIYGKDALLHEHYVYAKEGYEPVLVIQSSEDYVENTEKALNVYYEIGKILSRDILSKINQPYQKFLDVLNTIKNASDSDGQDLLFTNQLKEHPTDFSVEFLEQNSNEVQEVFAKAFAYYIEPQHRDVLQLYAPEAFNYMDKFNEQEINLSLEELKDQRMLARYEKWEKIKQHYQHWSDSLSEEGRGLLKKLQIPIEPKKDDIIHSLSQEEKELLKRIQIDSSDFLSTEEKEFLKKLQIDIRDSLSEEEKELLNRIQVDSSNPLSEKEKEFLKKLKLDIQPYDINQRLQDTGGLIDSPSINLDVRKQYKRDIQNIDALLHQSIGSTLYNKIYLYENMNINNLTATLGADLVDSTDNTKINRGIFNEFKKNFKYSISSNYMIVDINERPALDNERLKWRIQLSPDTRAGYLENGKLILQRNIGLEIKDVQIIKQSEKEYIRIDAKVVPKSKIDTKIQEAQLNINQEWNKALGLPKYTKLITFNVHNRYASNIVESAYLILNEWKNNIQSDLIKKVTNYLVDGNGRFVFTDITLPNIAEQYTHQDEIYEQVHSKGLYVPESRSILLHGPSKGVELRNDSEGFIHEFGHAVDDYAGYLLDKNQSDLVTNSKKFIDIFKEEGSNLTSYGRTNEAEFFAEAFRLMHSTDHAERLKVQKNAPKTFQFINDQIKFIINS
BoNT F protease – BoNT/F light chain protease inhibitors, primary screen, biochemical, flow cytometry, MLPCN library. Botulinum neurotoxin type F light chain protease (Clostridium botulinum). Multiplex microsphere protease cleavage assay. inhibition, % at 10 µM. 360,000 compounds, 0.22% hits. AID 588497, 2011; in the data active = inhibition above about 35%, passing the limit was not always enough; inconclusive = no clear call, values can overlap the other calls; note: plate controls were buffer without enzyme for full effect and enzyme alone for no effect
* hit, by the source's call; ? = inconclusive; · = not tested or not shown. Cut-off read from the data, not from the text of the source, unless noted: active = inhibition above about 30%; inconclusive = no clear call, values can overlap the other calls; inactive = below that.

SMILES | Autofluor counter | BoNT A protease | 3CLpro inhibitor | Anthrax LF prot | BoNT F protease
CCOc1ccccc1C(=O)N1CCN(c2cccc(Cl)c2)CC1 | 20455* | 1.3 | 6.1 | -0.7 | -2.3
CCCCn1cnc2c1c(=O)n(C)c(=O)n2C | 23846* | -3.2 | 1.1 | -3.4 | -7.2
Cc1ccc(C)c(S(=O)(=O)NCc2ccc(C(=O)NCc3ccco3)cc2)c1 | 3811 | -0.3 | -0.9 | -4.2 | ?
COc1cccc(C2CC(c3ccccc3)Nc3ncnn32)c1 (centres undefined) | 22399* | -0.4 | -0.8 | 0.2 | 0.4
Fc1cnc(N2CCc3ccccc32)nc1N1CCc2ccccc21 | 16473* | -0.1 | 5.4 | -1.9 | -1.5
CCOC(=O)C1C(=O)NC(N2CCCCC2)=NC1c1ccccc1 (centres undefined) | 22677* | -0.8 | 1.7 | -1.6 | 1.0
N#CC1=C(N)N2C(=C(C#N)C13CCCCC3)SC1CCCCC12O (centres undefined) | 22232* | -1.0 | 1.0 | -1.7 | -0.1
CCC(=O)Nc1sccc1C(=O)OC | 22995* | ? | 0.1 | -7.9 | -1.0
CS(=O)(=O)N(Cc1ccccc1)c1ccc(C(=O)NCc2ccccc2)cc1 | 22531* | 2.4 | -2.5 | -11.1 | 3.7
Cc1nc(N2CCN(c3ccccc3)CC2)nc2c1C(=O)CC(c1ccccc1)C2 (centres undefined) | 17903* | 6.2 | 5.7 | -12.4 | 5.8
O=C(NCc1cccc(Cl)c1)C1CCCO1 (centres undefined) | 4582 | -0.3 | 2.3 | 3.3 | 1.5
CC(NC(=O)/C(C#N)=C1\N=C(NC(=O)c2cccs2)c2ccccc21)c1ccccc1 (centres undefined) | 6060 | 30.0* | 1.8 | 14.9 | 9.3
COCCNC(=O)c1ccccc1NC(=O)CN(c1ccc2c(c1)OCO2)S(C)(=O)=O | 15685 | 1.2 | 1.9 | -3.3 | 2.2
COc1nc(C#N)c(N2CCOCC2)o1 | 23391* | -2.1 | -8.6 | -1.9 | -2.6
CCc1cc(-c2n[nH]c(=S)n2-c2cccc(C)c2)cs1 | 18843* | 10.9 | -1.4 | -8.8 | 10.8
O=C(Nc1ccc(F)cc1)c1sccc1SCc1cccc(C(F)(F)F)c1 | 26797* | ? | 5.1 | -4.2 | -14.5
CN(C)c1ccc(P(=O)(OC2CCCCC2)C(O)c2cccnc2)cc1 (centres undefined) | 5327 | 0.4 | -2.9 | 0.7 | 7.9
COc1ccc(/C=N/n2cnnc2)cc1COc1ccccn1 | 23503* | -1.1 | 1.1 | -1.2 | -0.9
Cc1nc2nc(Cc3ccccc3)[nH]n2c(=O)c1Cc1ccccc1 | 4953 | -4.0 | -3.7 | -5.3 | -42.8
COc1ccc(CN2CCN(c3cccc(C)c3C)CC2)cc1OC | 17421* | 5.9 | -5.2 | -13.7 | 9.5
O=S(=O)(c1cccc(-c2nc3ccccc3s2)c1)N1CCCC1 | 23878* | -1.8 | 5.4 | -2.6 | -5.2
Clc1ccccc1-c1nn2c(-c3ccccn3)nnc2s1 | 22234* | 0.1 | -0.6 | -1.8 | -0.4
COCCCn1c(SCC(=O)N2CCCCC2C)nnc1-c1ccco1 (centres undefined) | 16205* | -0.2 | -3.6 | -3.2 | 0.7
O=C(CSc1nnc(-c2ccncc2)n1C1CCCCC1)Nc1cccc(O)c1 | 16523* | -0.3 | 4.4 | -3.2 | -1.5
Cc1cccc(NC(=O)CSc2nc(-c3ccccc3)c(C#N)c(=O)[nH]2)c1C | 2491 | 0.1 | 1.0 | -2.8 | 1.9
SMILES | Autofluor counter | BoNT A protease | 3CLpro inhibitor | Anthrax LF prot | BoNT F protease
Cc1cccc(NC(=O)c2cc(=O)n(Cc3ccccc3)c(=O)[nH]2)c1 | 2395 | -0.6 | -0.3 | -2.1 | -2.8
COc1cc(-c2nn3c(C4CCCCC4)nnc3s2)cc(OC)c1OC | 2912 | 0.0 | -0.7 | -3.9 | -9.3
CCCOc1ccc(S(=O)(=O)N2C(=O)CC(=O)N(Cc3ccc(OCC)cc3)C2=O)cc1 | · | · | 2.7 | · | ·
COC(=O)[C@H](CC(C)C)NC(=O)NC1CCCc2ccccc21 (some centres undefined) | 2303 | -0.1 | 2.9 | -2.5 | -8.7
CSc1nncn1/N=C/c1ccc2c(c1)OCO2 | 23493* | -3.8 | -2.1 | -1.8 | -6.5
COc1cccc2c1C(=O)O/C2=C/c1ccc2c(c1)OCO2 | 2361 | 0.5 | 0.6 | -5.6 | 5.7
O=c1c2cc(N3CCOCC3)ccc2[nH]c(=S)n1Cc1cccc(Cl)c1 | 23197* | 0.1 | 0.4 | -0.6 | -1.3
O=C(CCCN1C(=O)c2ccccc2C1=O)NCc1ccco1 | 4591 | 0.3 | -2.8 | -1.2 | 13.4
COC(=O)c1c(-c2ccccc2)noc1C | 3128 | -0.2 | 3.9 | 2.9 | -3.1
CCC(C(=O)Nc1ccc(Cl)cc1)N1CCCC1=O (centres undefined) | 3584 | -5.4 | · | -1.2 | ?
O=C(NCC1CCN(c2ccc(S(=O)(=O)N3CCOCC3)cc2)CC1)c1cccc(Cl)c1 | 18496* | -3.3 | 3.9 | -5.3 | 18.3
COc1cc(CN2CCN(c3ccccc3C)CC2)cc([N+](=O)[O-])c1O | 2484 | -1.2 | -7.9 | -1.9 | -0.5
COc1ccc(-c2cc(C(=O)N3CCCc4ccccc43)no2)cc1 | 22780* | ? | -0.5 | -1.1 | 1.5
CCOC(CNC(=O)c1ccc2c(c1)ncn2-c1cccc(F)c1)OCC | 2049 | 0.6 | 0.6 | 2.8 | 2.1
CCN1CCCC1CNC(=O)COc1cc(=O)n(C)c2ccccc12 (centres undefined) | 23013* | 0.6 | -1.7 | 0.2 | 0.5
Cc1cc(C)cc(NC(=O)C2CCCN2C(=O)Oc2ccccc2)c1 (centres undefined) | 5855 | -0.2 | 3.7 | -1.6 | -6.2
CCOC(=O)C1=NNC2(CC(=O)N(c3cc(C)cc(C)c3)C2=O)C1 (centres undefined) | 4514 | -1.4 | 4.1 | -7.6 | -11.1
O=C(CCSc1nnc2scc(-c3ccccc3)n12)NCc1ccc2c(c1)OCO2 | 16498* | -2.1 | -3.0 | -10.2 | -1.7
Cc1cc(NC(=O)CSCC(=O)Nc2nc3ccc(F)cc3s2)no1 | 3520 | -0.4 | · | -0.5 | -0.1
O=C(CCn1nnc2ccccc21)Nc1nnc(-c2ccccc2F)s1 | 22751* | 1.9 | 0.2 | 1.8 | 3.8
CCOC(=O)c1cccnc1SCC(=O)N(C)c1ccccc1 | 22147* | 1.4 | 1.2 | 3.3 | 0.1
CC(C)OCCCNC(=O)[C@H]1N2C(=O)c3ccccc3C2SC1(C)C (some centres undefined) | 3116 | 1.0 | -1.3 | 5.9 | -7.8
CN(C(=O)COC(=O)/C=C/c1ccc(C(F)(F)F)cc1)C1CCS(=O)(=O)C1 (centres undefined) | 6064 | 0.9 | 5.7 | 0.1 | 3.6
CCOC(=O)c1[nH]c(C=O)c(C(=O)OCC)c1C | 3441 | 0.4 | -0.7 | 1.8 | -4.4
O=C(c1cc(-c2ccncc2)nc2ccccc12)N1CCN(c2ccccn2)CC1 | 17502* | -6.4 | 2.9 | -2.2 | -8.0
Cc1ccnc(SCC(=O)Nc2sc3c(c2C#N)CCC(C(C)(C)C)C3)n1 (centres undefined) | 19751* | ? | -2.2 | -0.7 | -0.9
CC(C)OC(=O)CSc1nnc2c3ccccc3n(C)c2n1 | 2622 | 0.1 | -2.3 | 0.2 | -1.9
CCCCn1c(N)c(N(CCOC)C(=O)c2ccc(Br)s2)c(=O)[nH]c1=O | ? | -2.4 | · | 1.0 | 0.4
